Results reported in PubChem BioAssay AID1347418 (Sanford-Burnham Center for Chemical Genomics, 2020).
Screen size: about 1,300 compounds; about 750 (58%) were called active. The list shows a part of the results.

What follows are molecules tested against Sulfhydryl oxidase 1 (Homo sapiens) (UniProt O00391) (assay: QSOX1 enzyme inhibitors, primary screen, biochemical, ROS-Glo H2O2 luminescence, HTS (AID 1347418)). Settings: recombinant QSOX1, ROS-Glo H2O2 luminescence; at 12.5 µM; stronger effect = higher value; active = any value above zero.
Sequence of Sulfhydryl oxidase 1 (Homo sapiens) (O00391 whole entry, looked up): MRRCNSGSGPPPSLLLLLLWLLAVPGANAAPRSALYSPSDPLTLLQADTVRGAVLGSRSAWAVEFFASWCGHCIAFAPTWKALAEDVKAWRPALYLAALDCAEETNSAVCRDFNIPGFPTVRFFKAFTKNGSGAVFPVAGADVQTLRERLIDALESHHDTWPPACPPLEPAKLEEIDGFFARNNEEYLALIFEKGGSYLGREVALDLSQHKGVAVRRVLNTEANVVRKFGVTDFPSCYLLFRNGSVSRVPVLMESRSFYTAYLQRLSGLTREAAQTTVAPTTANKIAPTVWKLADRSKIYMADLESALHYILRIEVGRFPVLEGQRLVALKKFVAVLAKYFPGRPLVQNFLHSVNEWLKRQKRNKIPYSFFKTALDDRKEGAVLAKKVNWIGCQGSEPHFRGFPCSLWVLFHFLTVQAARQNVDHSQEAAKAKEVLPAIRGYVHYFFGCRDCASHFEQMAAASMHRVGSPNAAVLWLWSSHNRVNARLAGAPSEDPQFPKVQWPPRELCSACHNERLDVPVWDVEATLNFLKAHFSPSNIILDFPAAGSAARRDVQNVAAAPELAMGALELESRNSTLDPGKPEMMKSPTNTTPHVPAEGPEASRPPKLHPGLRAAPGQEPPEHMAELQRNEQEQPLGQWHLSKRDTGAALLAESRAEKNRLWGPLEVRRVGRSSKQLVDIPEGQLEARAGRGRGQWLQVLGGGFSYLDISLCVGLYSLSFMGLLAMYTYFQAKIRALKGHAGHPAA

inhibition, inactive:
NC(=O)C(=O)O -8.6%
CC(C)(Oc1ccc(CCNC(=O)c2ccc(Cl)cc2)cc1)C(=O)O -3.3%
Cc1nnc(SCC2=C(C(=O)O)N3C(=O)[C@@H](NC(=O)Cn4cnnn4)[C@H]3SC2)s1 -3.9%
CSc1ccccc1N1CCN(CCCCCC(=O)NC2CCCc3ccccc32)CC1 (stereo not given) -1.2%
O=C(O)/C=C/C(O)c1ccc(Cl)cc1 (stereo not given) -2.6%
Cc1cc(C(C)(C)C)c(O)c(C)c1CC1=NCCN1 -1.4%
O=C(O)[C@@H]1C[C@@H](C(=O)O)N1 -2.9%
NC/C=C\C(=O)O -0.4%
CCCN(CCc1ccccc1)C1CCc2c(O)cccc2C1 (stereo not given) -0.3%
CCNC(=O)N1CCN(CCCC(c2ccc(F)cc2)c2ccc(F)cc2)CC1 -0.9%
CSC(=N)N -7.4%
CCCCC/C=C\CC(O)/C=C/c1cccc(CC(O)CCCCO)n1 (stereo not given) -0.7%

inhibition, active:
COC(=O)[C@H]1[C@H]2C[C@@H]3c4[nH]c5cc(OC)ccc5c4CCN3C[C@H]2C[C@@H](OC(=O)c2cc(OC)c(OC)c(OC)c2)[C@@H]1OC 11.6%
NC[C@@H]1O[C@H](c2ccccc2)Cc2c1ccc(O)c2O 11%
Nc1ncnc2c1ncn2[C@@H]1O[C@H](COP(=O)(O)OP(=O)(O)OP(=O)(O)OP(=O)(O)OC[C@@H]2O[C@H](n3cnc4c(N)ncnc43)C(O)[C@@H]2O)[C@H](O)C1O (stereo not given in full) 3.7%
O=C1c2c(O)ccc(O)c2C(=O)c2c(NCCNCCO)ccc(NCCNCCO)c21 42%
COC(=O)[C@@H](N)Cc1ccc(O)c(O)c1 1.3%
O=Nc1ccc2oc(=O)ccc2c1 16.8%
COC(=O)C(N)Cc1ccc(Cl)cc1 (stereo not given) 9.7%
CCCn1c(=O)c2[nH]c(-c3ccc(OCC(=O)NCCN)cc3)nc2n(CCC)c1=O 0.5%
O=c1onc2cnc3ccccc3n12 1.7%
Cc1ccc(=O)n(-c2ccccc2)c1 0.9%
O=C1CCC(c2ccc(-n3ccnc3)cc2)=NN1 6.6%
O=S(=O)(c1cccc2c(I)cccc12)N1CCCNCC1 8.3%
O=c1c(O)c(-c2ccc(O)c(O)c2)oc2cc(O)cc(O)c12 33.1%
CC(C)(Sc1ccc(CCN(CCCCC2CCCCC2)C(=O)NC2CCCCC2)cc1)C(=O)O 0.8%
CN(C)c1nc(N)c(C(=O)N=C(N)N)nc1Cl 0.7%
Cc1nn(-c2ccccc2)c(C)c1C=NN1CCN(Cc2ccccc2)CC1 5.8%
O=C(/C=C/c1ccc(O)c(O)c1)OCCc1ccccc1 19.7%
COc1ccc2c(c1)c(CC(=O)O)c(C)n2C(=O)c1ccc(Cl)cc1 4.9%
